SMILES strings stand for the structures. Unmarked numbers belong to inactive results. For some of these results: Potency and affinity values are given separately. The source made the active and inactive calls. Unless noted, the rule behind the calls is not given here.

Assay [1] can be described thus: antimalarial activity against Dd2 strain (AID 2302;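 active = growth inhibition above 50% at the single 2 µM test dose, taken to imply half-maximal potency below 2 µM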;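 note: 0% = DMSO untreated growth and 100% = chloroquine plus artemisinin killed control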). As to conditions: P. falciparum Dd2 in RBCs, LDH growth readout, 72 h; at 2 µM; hits give high values.
Assay [2] is described as follows: HepG2 cytotoxicity, primary screen, cytotoxicity control for P. falciparum antimalarial project, cell-based, ATP luminescence (AID 2303;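 active = inhibition above 50%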;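 note: 0% = DMSO wells and 100% = digitonin-killed cells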). As to conditions: HepG2 viability, 24-48 h, at 10 µM, hits give high values.
Assay [3] has as its target L-lactate dehydrogenase (Plasmodium falciparum (isolate CDC / Honduras)) (UniProt Q27743). As to the kind of experiment: PfLDH activity inhibition – cell lysate, 3D7 strain, counter-screen for P. falciparum growth inhibition project (AID 2304).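 Note: 0% = vehicle and 100% = reference inhibitor.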 As to conditions: P. falciparum 3D7 crude extract, LDH APAD/NBT absorbance; at 2 µM; hits give high values. For orientation: Counterscreens check selectivity or assay interference.

The nature of assay [4]: inhibition of 3D7 malaria parasite growth – strain 3D7 (AID 2306).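 Note: 0% = DMSO wells and 100% = chloroquine plus artemisinin control wells.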 Conditions: P. falciparum 3D7 erythrocytic growth, LDH absorbance, 72 h; at 2 µM; hits give high values.
Assay [5] addresses Calcium-dependent protein kinase 1 (Plasmodium falciparum (isolate 3D7)) (UniProt P62344). The assay can be described thus: PfCDPK1 kinase inhibitors, biochemical, TCAMS library (AID 1159585; cut-off not given, nearly all actives have IC50 up to about 0.98 µM;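 note: inhibitors leave more ATP so luminescence rises with inhibition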). As to conditions: recombinant PfCDPK1, Kinase-Glo ATP depletion luminescence. In general terms: In Kinase-Glo more light means more ATP remaining.
The target in assay [6] is Plasmodium falciparum protein kinase 6 (PK6, PF3D7_1337100) (UniProt Q8IDW1). As to the kind of experiment: PfPK6 kinase inhibitors, biochemical, TCAMS library (AID 1159586). As to conditions: recombinant PfPK6, Kinase-Glo ATP depletion luminescence.
Plasmodium falciparum protein kinase 6 (PK6, PF3D7_1337100), sequence (Q8IDW1 1-305): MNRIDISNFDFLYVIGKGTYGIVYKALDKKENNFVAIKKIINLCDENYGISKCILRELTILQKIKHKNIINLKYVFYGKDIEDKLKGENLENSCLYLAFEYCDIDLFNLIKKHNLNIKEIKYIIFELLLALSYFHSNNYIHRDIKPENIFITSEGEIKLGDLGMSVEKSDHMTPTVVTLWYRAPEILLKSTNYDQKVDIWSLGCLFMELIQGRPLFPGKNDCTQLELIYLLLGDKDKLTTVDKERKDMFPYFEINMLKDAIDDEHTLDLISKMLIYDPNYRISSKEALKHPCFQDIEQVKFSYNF
In assay [7] the target is Protein kinase 7 (PK7), Plasmodium falciparum 3D7 (PF3D7_0213400) (UniProt Q7YTF7). As to the kind of experiment: inhibition of Plasmodium PK7 catalytic activity – biochemical, TCAMS antimalarial set, Kinase-Glo luminescence (AID 1159587). As to conditions: recombinant PfPK7, Kinase-Glo ATP depletion luminescence.
Protein kinase 7 (PK7), Plasmodium falciparum 3D7 (PF3D7_0213400), sequence (Q7YTF7 1-343): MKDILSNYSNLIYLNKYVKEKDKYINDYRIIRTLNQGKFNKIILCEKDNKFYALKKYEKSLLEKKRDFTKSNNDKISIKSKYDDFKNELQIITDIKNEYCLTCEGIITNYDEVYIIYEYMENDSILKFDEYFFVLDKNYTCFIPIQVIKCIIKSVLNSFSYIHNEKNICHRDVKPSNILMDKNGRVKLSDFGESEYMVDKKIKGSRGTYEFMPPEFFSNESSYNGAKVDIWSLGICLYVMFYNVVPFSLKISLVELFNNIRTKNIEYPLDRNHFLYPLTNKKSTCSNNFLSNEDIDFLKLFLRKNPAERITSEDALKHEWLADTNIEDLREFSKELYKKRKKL
Assay [8] addresses Calcium-dependent protein kinase 4 (Plasmodium falciparum (isolate 3D7)) (UniProt Q8IBS5). As to the kind of experiment: PfCDPK4 kinase inhibitors, biochemical, TCAMS library (AID 1159588; cut-off not given, nearly all actives have IC50 up to about 0.91 µM). As to conditions: recombinant PfCDPK4, Kinase-Glo ATP depletion luminescence.

Calcium-dependent protein kinase 4 (Plasmodium falciparum (isolate 3D7)), sequence (Q8IBS5 whole entry, looked up): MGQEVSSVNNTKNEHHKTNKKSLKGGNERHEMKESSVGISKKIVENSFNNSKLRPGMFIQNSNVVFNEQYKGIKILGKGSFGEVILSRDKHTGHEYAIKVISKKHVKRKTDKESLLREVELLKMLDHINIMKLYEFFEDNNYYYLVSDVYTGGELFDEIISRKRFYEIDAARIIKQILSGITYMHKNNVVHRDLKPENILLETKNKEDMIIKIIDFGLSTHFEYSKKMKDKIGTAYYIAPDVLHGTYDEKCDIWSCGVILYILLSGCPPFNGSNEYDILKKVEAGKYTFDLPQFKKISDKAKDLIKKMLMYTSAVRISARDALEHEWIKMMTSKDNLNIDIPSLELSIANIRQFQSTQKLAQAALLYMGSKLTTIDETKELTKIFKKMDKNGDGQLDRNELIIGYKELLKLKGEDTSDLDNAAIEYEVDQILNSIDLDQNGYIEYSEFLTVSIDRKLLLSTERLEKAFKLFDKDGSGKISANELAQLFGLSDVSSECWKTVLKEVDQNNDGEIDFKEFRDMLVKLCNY
L-lactate dehydrogenase (Plasmodium falciparum (isolate CDC / Honduras)), sequence (Q27743 whole entry, looked up): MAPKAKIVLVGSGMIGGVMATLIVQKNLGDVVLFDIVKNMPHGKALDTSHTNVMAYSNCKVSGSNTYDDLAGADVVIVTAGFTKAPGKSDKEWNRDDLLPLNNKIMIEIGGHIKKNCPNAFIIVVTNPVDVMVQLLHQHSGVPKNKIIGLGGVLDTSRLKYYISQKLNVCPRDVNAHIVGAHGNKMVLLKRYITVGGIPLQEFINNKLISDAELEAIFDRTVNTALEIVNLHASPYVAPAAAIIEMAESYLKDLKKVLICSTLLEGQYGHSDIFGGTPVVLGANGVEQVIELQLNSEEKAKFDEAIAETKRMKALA
Calcium-dependent protein kinase 1 (Plasmodium falciparum (isolate 3D7)), sequence (P62344 whole entry, looked up): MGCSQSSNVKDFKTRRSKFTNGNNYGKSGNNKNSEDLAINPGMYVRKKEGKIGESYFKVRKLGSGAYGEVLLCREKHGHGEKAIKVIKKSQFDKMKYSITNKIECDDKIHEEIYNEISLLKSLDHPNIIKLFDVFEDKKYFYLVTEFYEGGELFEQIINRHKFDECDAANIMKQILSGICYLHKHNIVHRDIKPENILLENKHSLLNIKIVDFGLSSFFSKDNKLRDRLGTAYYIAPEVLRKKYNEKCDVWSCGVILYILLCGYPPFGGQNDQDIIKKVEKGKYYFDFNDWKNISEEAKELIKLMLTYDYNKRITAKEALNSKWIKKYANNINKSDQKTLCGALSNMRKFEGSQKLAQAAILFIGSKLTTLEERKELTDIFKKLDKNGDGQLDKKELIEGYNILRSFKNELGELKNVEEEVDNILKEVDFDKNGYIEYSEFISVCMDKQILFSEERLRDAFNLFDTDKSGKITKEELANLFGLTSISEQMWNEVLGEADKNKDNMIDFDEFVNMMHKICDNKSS

`CN(C)C(=O)n1cnc(S(=O)(=O)N(C)c2ccc(Cl)cc2)n1`: the figures for the growth inhibition in assay [1] and in assay [4] were 80% (active) and 88% (active), respectively. Besides, the results for the inhibition in assay [2] and in assay [3] were 7% and 3%, respectively. Moreover, the outcome in assay [5], in assay [6], in assay [7] and in assay [8] was inactive.
With `Cc1cc(NN=Cc2ccccc2Cl)c2cccc(C)c2n1`, the growth inhibition in assay [1] was 98% (active); in assay [4], 97% (active). For the same compound, the results for the inhibition in assay [2] and in assay [3] were 10% and 2%, respectively. Also, the result in assay [5], in assay [6], in assay [7] and in assay [8] was inactive.
As to `CCNc1cc(C(=O)N[C@@H](Cc2ccccc2)[C@H](O)CNC2CCCC2)cc(N2CCCC2=O)c1`, the growth inhibition in assay [1] and in assay [4] was 98% (active) throughout. The inhibition (usually the relative decrease from the control value, in per cent) in assay [2] was 8%; in assay [3], 2%. Further, the result in assay [5], in assay [6], in assay [7] and in assay [8] was inactive.
Turning to `O=C(/C=C/c1ccc(I)cc1)NCCCCCN1CCC(c2c[nH]c3ccc(O)cc23)CC1`, the growth inhibition in assay [1] was 1%; in assay [4], 97% (active). The results for the inhibition in assay [2] and in assay [3] were 14% and 2%, respectively. Moreover, the outcome in assay [5], in assay [6], in assay [7] and in assay [8] was inactive.
Turning to `O=C(Nc1cccc(F)c1)N1CCC(NS(=O)(=O)c2ccc(Br)cc2)CC1`, the growth inhibition in assay [1] was 23%; in assay [4] it was 93% (active). Moreover, the figures for the inhibition in assay [2] and in assay [3] were 4% and -1%, respectively. The outcome in assay [5], in assay [6], in assay [7] and in assay [8] was inactive.
Regarding `COc1ccccc1CNc1ccnc(N2CC(Oc3ccc(F)cc3)C2)n1`, the growth inhibition in assay [1] is 95% (active); in assay [4], 97% (active). Further, the results for the inhibition in assay [2] and in assay [3] were 2% and -4%, respectively. The outcome in assay [5], in assay [6], in assay [7] and in assay [8] was inactive.
Turning to `C=CCO[C@@H]1O[C@H](COC(c2ccccc2)(c2ccccc2)c2ccccc2)[C@@H](OC(C)=O)[C@H](OC(C)=O)[C@H]1NC(C)=O`, the growth inhibition in assay [1] is 66% (active); in assay [4], 93% (active). Further, the inhibition in assay [2] and in assay [3] was -1% throughout. In addition, the outcome in assay [5], in assay [6], in assay [7] and in assay [8] was inactive.
Consider `CCOc1ccc2c(NN=Cc3ccc(F)cc3)cc(C)nc2c1`, for which the growth inhibition in assay [1] is 99% (active); in assay [4] it was 101% (active). In addition, the values for the inhibition in assay [2] and in assay [3] were 22% and -3%, respectively. The outcome in assay [5], in assay [6], in assay [7] and in assay [8] was inactive.
Take `CCN(CC)CCOc1ccc(C(O)(C#CC(O)(c2ccc(OCCN(CC)CC)cc2)c2ccc([N+](=O)[O-])cc2)c2ccc([N+](=O)[O-])cc2)cc1` (stereo not given): the growth inhibition in assay [1] is 97% (active); in assay [4] it was 98% (active). The inhibition in assay [2] was 55% (active); in assay [3], 3%. The outcome in assay [5], in assay [6], in assay [7] and in assay [8] was inactive.
For the compound `C[C@H](NC(=O)c1cc(-c2ccc(C(C)(C)C)cc2)no1)C(=O)O` (tested in a mixture with another compound), the growth inhibition in assay [1] was 97% (active); in assay [4] it was 91% (active). The inhibition in assay [2] is 31%; in assay [3] it was -4%. The outcome in assay [5], in assay [6], in assay [7] and in assay [8] was inactive.
For the compound `N#Cc1ccc2c(c1)CCN(CCC1CCC(NC(=O)c3cccc(-c4ccc(F)cc4)c3)CC1)CC2` (stereo not given), the growth inhibition is 10% in assay [1] and 92% (active) in assay [4]. The inhibition is 32% in assay [2] and -3% in assay [3]. The outcome in assay [5], in assay [6], in assay [7] and in assay [8] was inactive.
With `COc1ccc(C2SCC(=O)N2CCc2ccc(OC)c(OC)c2)cc1` (stereo not given), the results for the growth inhibition in assay [1] and in assay [4] were 2% and 96% (active), respectively. Also, the inhibition is 19% in assay [2] and 1% in assay [3]. In addition, the outcome in assay [5], in assay [6], in assay [7] and in assay [8] was inactive.
Consider `COc1cccc2cc(C(=O)N[C@@H](CC(C)C)C(=O)N[C@H](/C=N/NC(=O)OC(C)(C)C)Cc3ccccc3)oc12`, for which the growth inhibition in assay [1] was 88% (active); in assay [4], 99% (active). In addition, the inhibition in assay [2] was 11%; in assay [3], 0%. In addition, the result in assay [5], in assay [6], in assay [7] and in assay [8] was inactive.
Regarding `O=C(Nc1ccc(Cn2ncc(N3CCCNCC3)c(Cl)c2=O)cc1)Nc1ccc(SC(F)(F)F)cc1`, the growth inhibition in assay [1] was 68% (active); in assay [4] it was 93% (active). Further, the inhibition in assay [2] was 9%; in assay [3], 4%. In addition, the result in assay [5], in assay [6], in assay [7] and in assay [8] was inactive.
`CCC(CC)N1C(=O)C(c2ccccc2)(c2ccccc2)N=C1N`: the growth inhibition in assay [1] was 61% (active); in assay [4] it was 96% (active). In addition, the results for the inhibition in assay [2] and in assay [3] were 14% and -7%, respectively. The outcome in assay [5], in assay [6], in assay [7] and in assay [8] was inactive.
Take `O=C(Nc1ccc(OC2CCN(Cc3ccc(F)cc3)CC2)cc1)c1cccs1`: the results for the growth inhibition in assay [1] and in assay [4] were 52% (active) and 84% (active), respectively. Also, the inhibition in assay [2] is 6%; in assay [3], -2%. Moreover, the result in assay [5], in assay [6], in assay [7] and in assay [8] was inactive.
`CN1CCC(NCc2ccc(-c3cccc(S(=O)(=O)NCc4ccccc4)c3)cc2)CC1`: the growth inhibition in assay [1] is 94% (active); in assay [4], 101% (active). Further, the inhibition was 72% (active) in assay [2] and -3% in assay [3]. Also, the result in assay [5], in assay [6], in assay [7] and in assay [8] was inactive.
With `Clc1ccc2c(Cl)c(CNCCCNc3nc4ccccc4[nH]3)[nH]c2c1`, the results for the growth inhibition in assay [1] and in assay [4] were 7% and 101% (active), respectively. Moreover, the inhibition was 38% in assay [2] and -1% in assay [3]. Moreover, the result in assay [5], in assay [6], in assay [7] and in assay [8] was inactive.
Turning to `COc1ccc(-c2nc3c(N)nc(N)nc3nc2C(C)C)cc1`, the growth inhibition in assay [1] was -4%; in assay [4], 96% (active). Moreover, the inhibition is 71% (active) in assay [2] and 6% in assay [3]. For the same compound, the result in assay [5], in assay [6], in assay [7] and in assay [8] was inactive.
Regarding `Cc1cccc2[nH]c(-c3cccc(-c4ccc(NC(=O)c5cccnc5)cc4)c3)nc12`, the figures for the growth inhibition in assay [1] and in assay [4] were 45% and 100% (active), respectively. The inhibition in assay [2] is 64% (active); in assay [3] it was -1%. Moreover, the result in assay [5], in assay [6], in assay [7] and in assay [8] was inactive.

For the origin of these results see PubChem BioAssay.
